# Active and inactive are the calls of the source. Unless noted, how the calls were made is not given here.
# Experiments:
# [1] = compound effects on lung adenocarcinoma cell viability – A549, calcein-AM fluorescence, 48 h, basal, profiling panel (AID 1162); conditions: higher = more signal; further: test concentration not given here
# [2] = compound effects on differentiated 3T3-L1 adipocyte viability – cell-based, 3T3-L1 adipocytes, calcein-AM fluorescence, 48 h, basal, profiling panel (AID 1163); conditions: 3T3-L1 adipocytes viability, higher = more signal; further: test concentration not given here
# [3] = compound effects on hepatocellular carcinoma cell viability – HepG2, calcein-AM fluorescence, 48 h, basal, profiling panel (AID 1164); conditions: higher = more signal; further: test concentration not given here
# [4] = compound effects on multiple myeloma cell viability – MM1S, calcein-AM fluorescence, 48 h, basal, profiling panel (AID 1165); conditions: higher = more signal; further: test concentration not given here
# [5] = calcein-AM signal in unstimulated myeloma cells – cell-based, calcein-AM fluorescence, 48 h, PK04 Diversity Set, profiling panel (AID 1166); conditions: RPMI8226 myeloma viability, higher = more signal;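 further: cells grown under basal conditions without added stimulus; test concentration not given here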
# [6] = JC-1 mitochondrial signal, unstimulated HepG2 cells – cell-based, JC-1 fluorescence, 24 h, 100 nL compound, profiling panel (AID 1167); conditions: HepG2 mitochondrial potential, higher = more signal; further: test concentration not given here
# [7] = JC-1 mitochondrial signal, unstimulated adipocytes – cell-based, JC-1 fluorescence, 3T3-L1 adipocytes, 24 h, 100 nL compound, profiling panel (AID 1168); conditions: JC-1 mitochondrial fluorescence, higher = more signal, called active from +8 up or from −8 down; further: test concentration not given here
# [8] = JC-1 mitochondrial signal, unstimulated myeloma cells – cell-based, JC-1 fluorescence, RPMI8226, 24 h, 100 nL compound, profiling panel (AID 1169); conditions: JC-1 mitochondrial potential fluorescence, higher = more signal; further: test concentration not given here
# [9] = JC-1 mitochondrial signal, unstimulated MM1S myeloma – cell-based, JC-1 fluorescence, 24 h, 100 nL compound, profiling panel (AID 1170); conditions: MM1S mitochondrial potential, higher = more signal; further: test concentration not given here
# [10] = resazurin metabolic signal in A549 cells – cell-based, resazurin fluorescence, 24 h, PK04 Diversity Set, profiling panel (AID 1171); conditions: A549 viability, higher = more signal, called active from +8 up or from −8 down; further: test concentration not given here
# [11] = resazurin metabolic signal in HepG2 cells – cell-based, resazurin fluorescence, 24 h, PK04 Diversity Set, profiling panel (AID 1172); conditions: HepG2 viability, higher = more signal; further: test concentration not given here
# [12] = budding yeast growth changes without added modifier – OD600, strain BY4716, 24 h, basal condition, primary screen (AID 1173); conditions: S. cerevisiae BY4716 growth, OD600, 24 h; higher = more signal, called active from +8 up or from −8 down
# [13] = viability profiling in MM1S myeloma cells – cell-based, resazurin fluorescence, basal, 24 h, PK04 Diversity Set, profiling panel (AID 1174); conditions: higher = more signal, called active from +8 up or from −8 down; further: test concentration not given here
# [14] = target: Dihydroorotate dehydrogenase (quinone), mitochondrial (Plasmodium falciparum (isolate 3D7)) (UniProt Q08210); test: inhibition of P. falciparum DHODH – biochemical, C-terminal His tag, absorbance 600 nm, primary screen (AID 1175); conditions: PfDHODH enzyme, DCIP absorbance 600 nm; higher = more signal, called active from +8 up or from −8 down;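 further: recombinant parasite enzyme with a five histidine tag at its C terminus; test concentration not given here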
# [15] = inhibition of PAO1 biofilm formation – strain PAO1, LB-PBS medium, absorbance 600 nm, primary screen (AID 1176); further: test concentration not given here; conditions: P. aeruginosa PAO1 growth/biofilm, A600, 12 h; higher = more signal
# [16] = growth modulation of vineyard yeast isolate – strain RM11-1a, OD600, basal, 24 h, primary screen (AID 1177);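 further: cultures grown under basal conditions with no added stressor; test concentration not given here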; conditions: S. cerevisiae RM11-1a growth, OD600, 24 h; higher = more signal, called active from +8 up or from −8 down
# [17] = growth of efflux-deficient E. coli DRC39 – strain DRC39, OD650, 24 h, E. coli filamentation inducers, primary screen (AID 1178);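 further: growth measured as culture turbidity by optical density at 650 nm; test concentration not given here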; conditions: E. coli DRC39 acrAB, higher = more signal, called active from +8 up or from −8 down
# [18] = growth of efflux-deficient E. coli DRC39 – strain DRC39, OD650, 48 h, E. coli filamentation inducers, primary screen (AID 1179);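 further: screen aims at cell division blockers that make cells filament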; conditions: E. coli DRC39 delta-acrAB growth, higher = more signal, called active from +8 up or from −8 down
# [19] = viability profiling in RPMI8226 myeloma cells – cell-based, resazurin fluorescence, basal, 24 h, PK04 Diversity Set, profiling panel (AID 1180); conditions: higher = more signal;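 further: RPMI8826 multiple myeloma cell line at 5000 cells per well; test concentration not given here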
# [20] = target: E3 ubiquitin-protein ligase XIAP (Homo sapiens) (UniProt P98170); test: small molecules binding XIAP protein – biophysical, small-molecule microarray, fluorescence 635 nm, primary screen (AID 1181); conditions: higher = more signal;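 further: score merges 667 nm emission and signal to noise over triplicate slides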
# Sequence of E3 ubiquitin-protein ligase XIAP (Homo sapiens) (P98170 whole entry, looked up): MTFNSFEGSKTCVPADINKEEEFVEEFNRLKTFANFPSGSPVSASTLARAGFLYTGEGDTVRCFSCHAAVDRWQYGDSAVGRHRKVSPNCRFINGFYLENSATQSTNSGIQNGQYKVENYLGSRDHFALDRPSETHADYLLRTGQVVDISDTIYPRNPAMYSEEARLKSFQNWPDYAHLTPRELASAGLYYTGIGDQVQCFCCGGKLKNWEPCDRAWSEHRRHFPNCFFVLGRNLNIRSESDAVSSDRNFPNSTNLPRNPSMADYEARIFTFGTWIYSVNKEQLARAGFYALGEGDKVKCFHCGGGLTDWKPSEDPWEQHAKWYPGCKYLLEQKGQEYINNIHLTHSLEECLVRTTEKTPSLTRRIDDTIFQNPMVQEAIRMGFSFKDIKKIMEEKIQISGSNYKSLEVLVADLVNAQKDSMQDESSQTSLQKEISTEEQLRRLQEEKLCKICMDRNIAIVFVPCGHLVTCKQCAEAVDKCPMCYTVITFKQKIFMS
# Sequence of Dihydroorotate dehydrogenase (quinone), mitochondrial (Plasmodium falciparum (isolate 3D7)) (Q08210 whole entry, looked up): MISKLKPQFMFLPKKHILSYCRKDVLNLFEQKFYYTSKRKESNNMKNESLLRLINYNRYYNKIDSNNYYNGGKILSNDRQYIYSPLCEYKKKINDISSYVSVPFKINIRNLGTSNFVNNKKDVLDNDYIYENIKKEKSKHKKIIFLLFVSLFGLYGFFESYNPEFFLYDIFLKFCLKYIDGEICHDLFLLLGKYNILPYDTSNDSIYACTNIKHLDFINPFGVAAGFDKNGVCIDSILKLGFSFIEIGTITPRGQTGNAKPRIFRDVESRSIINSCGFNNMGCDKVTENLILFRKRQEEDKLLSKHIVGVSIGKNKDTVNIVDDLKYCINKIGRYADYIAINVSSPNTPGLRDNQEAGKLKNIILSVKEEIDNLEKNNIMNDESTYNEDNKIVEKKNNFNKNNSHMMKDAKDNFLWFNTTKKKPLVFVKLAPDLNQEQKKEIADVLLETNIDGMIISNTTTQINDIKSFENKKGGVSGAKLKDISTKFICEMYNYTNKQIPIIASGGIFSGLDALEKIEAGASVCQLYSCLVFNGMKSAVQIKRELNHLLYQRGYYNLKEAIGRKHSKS
Structure (SMILES),z-score [1],z-score [2],z-score [3],z-score [4],z-score [5],z-score [6],z-score [7],z-score [8],z-score [9],z-score [10],z-score [11],z-score [12],z-score [13],composite z-score [14],z-score [15],z-score [16],z-score [17],z-score [18],z-score [19],composite z-score [20]
O=C1C2C=CC(C(O)c3ccccn3)N(Nc3ccc([N+](=O)[O-])cc3)C2C(=O)N1c1ccccc1 (stereo not given),-0.264,-0.723,0.19,-0.416,-0.737,-1.47,-1.83 (inactive),-0.187,-1.13,-0.0475 (inactive),-0.534,0.512 (inactive),-0.494 (inactive),0.128 (inactive),1.17 (inactive),-0.841 (inactive),-0.63 (inactive),-0.462 (inactive),-1.03,0.359
COc1ccc(C(O)C2C=CC3C(=O)N(C)C(=O)C3N2Nc2ccccc2)cc1 (stereo not given),-1.12,-0.221,-0.393,0.291,-0.301,-1.27,-0.0635 (inactive),-0.176,-0.153,-1.27 (inactive),-1.73,-3.09 (inactive),-0.956 (inactive),-0.685 (inactive),1.33 (inactive),-0.119 (inactive),-0.386 (inactive),-0.605 (inactive),-1.08,0.032
COC(=O)[C@@]1(Cc2ccc(F)cc2)[C@H]2c3cc(C(=O)N4CCCC4)n(CCSCCO)c3C[C@H]2CN1C(=O)c1ccccc1,-0.354,0.75,0.706,-1.58,-0.118,1.3,-1.3 (inactive),-0.00907,-0.303,-0.294 (inactive),-0.704,1.54 (inactive),-0.526 (inactive),0.289 (inactive),0.855 (inactive),1.3 (inactive),-0.405 (inactive),-0.317 (inactive),-0.546,0.0378
CN1C(=O)C2C=CC(C(O)c3ccc(I)cc3)N(N(c3ccccc3)c3ccccc3)C2C1=O (stereo not given),-0.62,-1.15,-0.0518,-0.0182,-0.726,-0.994,-1.67 (inactive),-0.251,-0.752,-0.614 (inactive),-0.476,0.943 (inactive),-0.788 (inactive),0.0495 (inactive),0.944 (inactive),0.67 (inactive),-1.36 (inactive),-0.105 (inactive),-1.1,0.95
O=C1O[C@H](c2ccccc2)[C@H](c2ccccc2)N2[C@H]1[C@@H](C(=O)N1CCCCCCC1)[C@]1(C(=O)Nc3ccc(C#CCCO)cc31)[C@H]2c1ccc(O)cc1,1.53,0.0496,1.22,-0.149,0.0392,0.638,0.547 (inactive),-0.146,-0.979,0.798 (inactive),0.546,0.206 (inactive),1.33 (inactive),-0.328 (inactive),0.93 (inactive),0.66 (inactive),0.783 (inactive),0.721 (inactive),0.838,2.21
CCCN1C(=O)[C@@]2(c3ccc([N+](=O)[O-])cc3)CC(=O)N(C3CCCCC3)[C@@H]2c2ccc(CO)cc21,-0.522,-0.952,-0.574,-0.679,-0.173,-1.19,-0.626 (inactive),-0.696,-0.868,-0.291 (inactive),-0.225,1.88 (inactive),-0.674 (inactive),-24.3 (active),0.944 (inactive),1.89 (inactive),0.197 (inactive),-1.27 (inactive),-0.606,-0.0773
O=C1O[C@@H](c2ccccc2)[C@@H](c2ccccc2)N2[C@@H](c3ccccc3OCCO)[C@]3(C(=O)Nc4ccc(C#CC5(O)CCCCCC5)cc43)[C@@H](C(=O)N3CCCCCCC3)[C@H]12,-1.66,1.48,-0.0161,-0.651,-2.59,-1.4,0.644 (inactive),-0.96,-1.33,-0.64 (inactive),-0.225,0.866 (inactive),-0.169 (inactive),-1.03 (inactive),1.33 (inactive),0.312 (inactive),-0.36 (inactive),-1.17 (inactive),-0.186,1.97
C=C[C@@H](CO)NS(=O)(=O)c1ccc(Br)cc1,2.03,0.935,2.23,0.855,1.05,0.631,0.369 (inactive),0.133,0.993,2.35 (inactive),1.4,-2.03 (inactive),1.16 (inactive),-1.37 (inactive),0.193 (inactive),-2.19 (inactive),1.43 (inactive),1.16 (inactive),0.867,-0.215
CCCC[C@@H](O)C1=C(C)Cn2c(=O)n(-c3ccccc3)c(=O)n2[C@H]1CO,1.38,0.345,0.108,0.548,0.617,0.372,0.276 (inactive),-0.347,-0.804,-1.16 (inactive),-0.256,-1.82 (inactive),-0.0268 (inactive),-1.06 (inactive),0.413 (inactive),-1.88 (inactive),0.514 (inactive),0.715 (inactive),-0.0486,-0.249
